Results from PubChem BioAssay (NCI).
“And” between values parts separate entries of the source, which are not always exact repeats. Equal values may be shown once. This is part of a sample that, as a whole, favours compounds with a hit. Of some 79,000 tested, about 15% had one in any assay. A structure can be active in one record and inactive in another. The source made the active and inactive calls. Cut-off read from the data, not from the text of the source: active = growth inhibition above about 70%; inactive = the rest.

What was measured:
[1] = NCI Yeast Anticancer Drug Screen. Data for the rad50 strain (AID 155);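 note: 0% = growth of vehicle-only cultures of the same strain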; details: S. cerevisiae rad50 strain growth inhibition, stronger effect = higher value
Method in brief: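 Relative growth inhibition (compound vs vehicle) was measured in yeast with a defined repair-gene alteration.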

[2] = NCI Yeast Anticancer Drug Screen. Data for the mec2-1 strain (AID 157); details: S. cerevisiae mec2-1 strain, stronger effect = higher value
Method in brief: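 Strain: mec2-1 (DNA repair/cell cycle alteration). Compound exposure, then growth measured; inhibition expressed relative to vehicle.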

[3] = NCI Yeast Anticancer Drug Screen. Data for the sgs1 mgt1 strain (AID 161);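 note: 0% = growth of cultures given vehicle only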; details: S. cerevisiae sgs1 mgt1 strain, stronger effect = higher value
Method in brief: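 Inhibition of yeast growth, normalised to vehicle-treated controls, is reported for a strain bearing genetic alterations in DNA damage repair.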

[4] = NCI Yeast Anticancer Drug Screen. Data for the cln2 rad14 strain (AID 165);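 note: 0% = growth equal to vehicle treated cultures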; details: S. cerevisiae cln2 rad14 strain, stronger effect = higher value
Method in brief: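 Compounds are applied to the cln2 rad14 yeast strain, and growth is then compared with that of vehicle-treated cultures to give inhibition.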

[5] = NCI Yeast Anticancer Drug Screen. Data for the bub3 strain (AID 167); details: S. cerevisiae bub3 mutant strain, stronger effect = higher value
Method in brief: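 Screening used yeast with an engineered genetic alteration affecting cell cycle control. Compound-exposed cultures were compared with vehicle cultures, and reduced growth was taken as inhibition.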

[6] = NCI Yeast Anticancer Drug Screen. Data for the mlh1 rad18 strain (AID 175); details: S. cerevisiae mlh1 rad18 strain growth inhibition, stronger effect = higher value
Method in brief: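 Read-out is yeast growth inhibition, calculated against vehicle-only controls. The compound was applied to a strain engineered with DNA damage repair alterations.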

[7] = at 5.0 µM (retest, dose inferred, filed as 0.5)
[8] = at 50.0 µM (retest, dose inferred, filed as 5.0)

Row | SMILES | growth inhibition [1, 7] | growth inhibition [1, 8] | growth inhibition ([1]; at 50.0 µM) | growth inhibition [2, 7] | growth inhibition [2, 8] | growth inhibition ([2]; at 50.0 µM) | growth inhibition [3, 7] | growth inhibition [3, 8] | growth inhibition ([3]; at 50.0 µM) | growth inhibition [4, 7] | growth inhibition [4, 8] | growth inhibition ([4]; at 50.0 µM) | growth inhibition [5, 7] | growth inhibition [5, 8] | growth inhibition ([5]; at 50.0 µM) | growth inhibition [6, 7] | growth inhibition [6, 8] | growth inhibition ([6]; at 50.0 µM)
1 | O=C(c1ccc(Cl)cc1)C(O)c1ccc(Cl)cc1 (stereo not given) | -2% (inactive) and 10% (inactive) | 27% (inactive) and 74% (active) | 34.2% (inactive) | -9% (inactive) and -3% (inactive) | 14% (inactive) and 35% (inactive) | 12.4% (inactive) | -2% (inactive) and 4% (inactive) | 79% (active) and 82% (active) | 55.1% (inactive) | -8% (inactive) and 7% (inactive) | 67% (inactive) and 28% (inactive) | 36% (inactive) | -10% (inactive) and -1% (inactive) | 20% (inactive) and 45% (inactive) | 65.8% (inactive) | -6% (inactive) and -12% (inactive) | 53% (inactive) and 49% (inactive) | 62.3% (inactive)
2 | CN1C=c2c3c(ccc2=C2C=CC4C=C5OCOC5=CC4=C21)OCO3 (stereo not given) | 48% (inactive) and 33% (inactive) | 97% (active) and 98% (active) | 92% (active) and 91.6% (active) | 32% (inactive) and 11% (inactive) | 98% (active) and 99% (active) | 93.3% (active) and 93% (active) | 56% (inactive) and 13% (inactive) | 98% (active) and 99% (active) | 93% (active) and 92.8% (active) | 37% (inactive) and 11% (inactive) | 98% (active) and 99% (active) | 92% (active) | 74% (active) and 17% (inactive) | 98% (active) and 99% (active) | 92.5% (active) and 91.8% (active) | 63% (inactive) and 30% (inactive) | 97% (active) | 92.5% (active) and 91.7% (active)
3 | c1ccc([P+](CCCCCCCC[P+](c2ccccc2)(c2ccccc2)c2ccccc2)(c2ccccc2)c2ccccc2)cc1 | 40% (inactive) | 98% (active) | 88.5% (active) | 39% (inactive) | 99% (active) | 92% (active) | 46% (inactive) | 98% (active) | 90.9% (active) | 30% (inactive) | 95% (active) | 87.7% (active) | 46% (inactive) | 98% (active) | 91.1% (active) | 73% (active) | 97% (active) | 89.8% (active)
4 | OC(c1nc2ccccc2[nH]1)C(O)C(O)C(O)c1nc2ccccc2[nH]1 (stereo not given) | -2% (inactive) | -28% (inactive) | -8.95% (inactive) and 19.2% (inactive) | -25% (inactive) | -18% (inactive) | -15.1% (inactive) and 2.95% (inactive) | -20% (inactive) | 1% (inactive) | -18.4% (inactive) and 17.9% (inactive) | 0% (inactive) | -3% (inactive) | 2.25% (inactive) and -6.8% (inactive) | -15% (inactive) | -28% (inactive) | -38.5% (inactive) and 44.8% (inactive) | -22% (inactive) | -49% (inactive) | 2.85% (inactive) and 22% (inactive)
5 | Oc1ccc(Cc2ccccc2)cc1 | 1% (inactive) | 14% (inactive) | 63.6% (inactive) | -3% (inactive) | 14% (inactive) | 34% (inactive) | -4% (inactive) | 15% (inactive) | 23.8% (inactive) | -5% (inactive) | -12% (inactive) | -18.6% (inactive) | -2% (inactive) | 6% (inactive) | 42.2% (inactive) | 2% (inactive) | 11% (inactive) | 72.2% (active)
6 | CCOC(=O)C(Cc1c[nH]c2cc([N+](=O)[O-])ccc12)NS(=O)(=O)c1ccc2ccccc2c1 (stereo not given) | -19% (inactive) | 96% (active) | 95.3% (active) | 2% (inactive) | 98% (active) | 97.3% (active) | -4% (inactive) | 98% (active) | 97.2% (active) | -17% (inactive) | 94% (active) | 94.2% (active) | 9% (inactive) | 98% (active) | 97.8% (active) | -19% (inactive) | 97% (active) | 95.7% (active)
7 | Nc1nc(Cl)cc(NCCCCCCCCCCNc2cc(Cl)nc(N)n2)n1 | -4% (inactive) | 96% (active) | 28.9% (inactive) | 3% (inactive) | 100% (active) | 19.1% (inactive) | -1% (inactive) | 100% (active) | 0.05% (inactive) | 10% (inactive) | 99% (active) | 52.1% (inactive) | -7% (inactive) | 99% (active) | 18.8% (inactive) | 14% (inactive) | 99% (active) | 33% (inactive)
8 | Oc1ccccc1C=Nc1ccccc1O | 22% (inactive) | 32% (inactive) | 59.2% (inactive) and 56.2% (inactive) | 8% (inactive) | 22% (inactive) | 36.7% (inactive) and 41.9% (inactive) | 7% (inactive) | 16% (inactive) | 35.5% (inactive) and 42.1% (inactive) | -5% (inactive) | 5% (inactive) | 17.2% (inactive) and 32.1% (inactive) | 79% (active) | 65% (inactive) | 54.4% (inactive) and 72.1% (active) | 38% (inactive) | 47% (inactive) | 49.8% (inactive) and 29.6% (inactive)
9 | CCCC1=CCCC1 | 2% (inactive) | 8% (inactive) | 91.1% (active) | 2% (inactive) | -6% (inactive) | 92.5% (active) | -1% (inactive) | 1% (inactive) | 50.9% (inactive) | 0% (inactive) | 2% (inactive) | 50% (inactive) | 1% (inactive) | 1% (inactive) | 96.8% (active) | 0% (inactive) | 5% (inactive) | 50.2% (inactive)
10 | COc1ccc(N/N=C(\CCN(C)C)c2ccccc2)cc1 | 7% (inactive) | 51% (inactive) | 80.7% (active) | -2% (inactive) | 40% (inactive) | 3.7% (inactive) | 16% (inactive) | 61% (inactive) | 56.9% (inactive) | 6% (inactive) | 32% (inactive) | 57.9% (inactive) | -6% (inactive) | 78% (active) | 49.2% (inactive) | 12% (inactive) | 78% (active) | 94.8% (active)
11 | CCN(CC)C(=S)Sc1nc2ccccc2s1 | -3% (inactive) | 88% (active) | 34.2% (inactive) | -2% (inactive) | 87% (active) | -12.1% (inactive) | 0% (inactive) | 95% (active) | 16.7% (inactive) | -7% (inactive) | 13% (inactive) | -54.5% (inactive) | 24% (inactive) | 91% (active) | 68.1% (inactive) | 5% (inactive) | 63% (inactive) | 18.4% (inactive)
12 | CC(C)(C)c1ccc(-c2c3ccccc3cc3ccccc23)cc1 | -1% (inactive) | -1% (inactive) | -2.45% (inactive) | -1% (inactive) | -1% (inactive) | -4.85% (inactive) | -5% (inactive) | -2% (inactive) | 7.55% (inactive) | 2% (inactive) | -1% (inactive) | 30.1% (inactive) | 1% (inactive) | 16% (inactive) | 0.8% (inactive) | -1% (inactive) | 2% (inactive) | -2.2% (inactive)
13 | O=C1NC(=O)c2c1cccc2[N+](=O)[O-] | -7% (inactive) | 31% (inactive) and 12% (inactive) | -4.8% (inactive) and 18.4% (inactive) | -20% (inactive) and 2% (inactive) | 4% (inactive) and 8% (inactive) | -4% (inactive) and 25% (inactive) | -2% (inactive) and 0% (inactive) | 0% (inactive) and 8% (inactive) | 9.25% (inactive) and -3.15% (inactive) | -5% (inactive) and 0% (inactive) | -6% (inactive) and -5% (inactive) | 45.3% (inactive) and 50.4% (inactive) | 37% (inactive) and -2% (inactive) | -4% (inactive) and 8% (inactive) | -1.4% (inactive) and 20.1% (inactive) | -4% (inactive) and -3% (inactive) | 3% (inactive) and 13% (inactive) | 8.5% (inactive) and 2.2% (inactive)
14 | O=C1C(CN2CCCCC2)CCCC1CN1CCCCC1 (stereo not given) | 0% (inactive) | 25% (inactive) | 13.3% (inactive) and 4.85% (inactive) | 2% (inactive) | 44% (inactive) | -11.6% (inactive) and 24.8% (inactive) | 1% (inactive) | 29% (inactive) | 10.4% (inactive) and 31.3% (inactive) | -4% (inactive) | 6% (inactive) | -46.1% (inactive) and 41.2% (inactive) | -4% (inactive) | 20% (inactive) | -3.9% (inactive) and 59.3% (inactive) | -1% (inactive) | 29% (inactive) | 3.2% (inactive) and 10.4% (inactive)
15 | Cc1ccc(S(=O)(=O)SC/C=C\CSS(=O)(=O)c2ccc(C)cc2)cc1 | 4% (inactive) and 51% (inactive) | 97% (active) and 95% (active) | 93.3% (active) and 74.7% (active) | 14% (inactive) and -2% (inactive) | 97% (active) | 97% (active) and 5.65% (inactive) | 12% (inactive) and 67% (inactive) | 95% (active) and 97% (active) | 95.8% (active) and 76.7% (active) | 3% (inactive) and 12% (inactive) | 94% (active) | 88.6% (active) and 22.6% (inactive) | 12% (inactive) and 17% (inactive) | 99% (active) and 98% (active) | 96.5% (active) and -3.05% (inactive) | 2% (inactive) and 53% (inactive) | 98% (active) and 95% (active) | 95.9% (active) and 41.2% (inactive)
